The values below come from PubChem BioAssay AID720519 (National Center for Advancing Translational Sciences (NCATS), 2013).

Each structure is given as a SMILES string. Records with an inconclusive call do not appear. Entries that show only a call come without a potency. Activity calls are given as the source filed them. Calls follow the shape of the dose curve; as a rule, active = well fitted activation curve with a large enough effect; inconclusive = small, poorly fitted or top-dose-only effect; inactive = flat fitted curve, though single readings scatter.
Potency is read from the fitted curve at half-maximal effect.

This test can be described thus: qHTS for Inhibitors of Cell Surface uPA Generation: Confirmatory Assay for Cherry-picked Compounds. Conditions: cell surface uPA activity generation, qHTS confirmation; series mostly up to 115 µM. From the text: The overall objective of this project is to perform a quantitative high throughput screen (qHTS) to identify novel compounds that inhibit the generation of cell surface urokinase activity. The urokinase plasminogen activator (uPA) is one of the two primary endogenous systems that mediate plasminogen activation into plasmin. Members of this system, including uPA and its receptor (uPAR), are overexpressed in several malignant tumors. This system plays a major role in adhesion, migration, invasion and metastasis of cancer cells. Small molecule inhibitors of the uPA system will serve as probes to understand the molecular mechanisms of the uPA cascade and better understanding the micro-environmental circumstances that facilitate the activation of plasminogen by uPA, and finally may provide novel candidate agents for anticancer drug therapy.
[…] […] Upon inhibition of the uPA activation cascade, the subsequent cell surface uPA activity-dependent translocation of LF into the cytoplasm is inhibited. ATP-Lite is used to measure intracellular ATP concentrations (measure cell viability) which remain increased if LF entry into the cytoplasm is inhibited. This validation assay was performed using a small set of cherry picked compounds. Activation of cell viability (increase in luminescence signal) due to inhibition of the cell surface uPA generation is the desired outcome of this assay.
NIH Chemical Genomics Center [NCGC]
NIH Molecular Libraries Probe Centers Network [MLPCN]
Assay Submitter (PI): Thomas Bugge, National Institute of Dental and Craniofacial Research, NIH
Cultured RAW 264.7 were dispensed into 1536-well clear bottom, white walled tissue culture plates at a density of 4000 cells/well and were incubated overnight (12-16 h) at 37 C in a 5% CO2 incubator. Serially diluted compounds (1:5 dilution) in 23 nl DMSO were added to cells (0.0024 uM to 3.83 uM final concentration). […] Compound and reagent-treated plates were incubated for 24 h at 37 C in a 5% CO2 incubator. Three microliter of PerkinElmer ATPlite was then added to each well and luminescence was detected using the PerkinElmer ViewLux plate reader for a 5 sec exposure.
Consider `O=C(Nc1cccc(-c2nn[nH]n2)c1)c1ccc(Cl)s1`, for which the Potency result was “inactive”.
Take `COc1ccc(-n2ncc3c(=O)n(CC(=O)NC(C)C)cnc32)cc1`: the Potency entry was “inactive”.
Next, `OCC[C@@H]1C[C@H](O)[C@@H](O)[C@]2(OCCc3ccccc32)O1`: “inactive”.
Under `N#C/C(N=Nc1ccccc1O)=N\Nc1ccccc1O` stands “inactive”; under `CC(C)C(=O)Nc1nnc(SCc2cccc(F)c2)s1`, “inactive”; under `O=C(COC(=O)c1ccc2ncsc2c1)NCc1cccc(Cl)c1`, “inactive”.
In the case of `CCCCn1c(SCC(=O)Nc2cc(C(F)(F)F)ccc2Cl)nnc1C(CC)N(C)C` (stereo not given), the Potency is 52.1 µM (active).
`COC(=O)c1ccc(CN2CCCC(CNC(=O)Cc3ccc(OC)cc3)C2)cc1` (stereo not given): the Potency entry is “inactive”.
In the case of `CC1CCCN(C(=O)c2ccc(CNc3c(N4CCCCC4)c(=O)c3=O)cc2)C1` (stereo not given), the Potency entry was “inactive”.
With `COCc1c(C(=O)Nc2nc(C)cs2)oc2ccccc12`, the Potency entry was “inactive”.
In the case of `O=C(C1CCCCN1S(=O)(=O)c1ccc(F)cc1)N1CCN(c2ccccc2F)CC1` (stereo not given), the Potency result is “inactive”.
As for `CC(C(=O)Nc1nccs1)c1ccc([N+](=O)[O-])cc1` (stereo not given), the Potency result is “inactive”.
For `COc1ccccc1-c1ccc(SCC(=O)NCCc2ccccc2)nn1`, the Potency result is “inactive”.
Regarding `O=C(NCC1CCCO1)c1ccc(NC(=O)c2ccc([N+](=O)[O-])cc2)cc1` (stereo not given), the Potency result is “inactive”.
Consider `O=S(=O)(NCC(c1cccnc1)N1CCOCC1)c1ccccc1` (stereo not given), for which the Potency result is “inactive”.
Under `Cc1ccc(S(=O)(=O)NC(=O)Nc2nccs2)cc1` stands “inactive”.
Consider `O=C(NCCN1CCOCC1)c1ccc2c(c1)N(Cc1ccc(Cl)cc1)CCS2`, for which the Potency result is “inactive”.
`COc1ccccc1N=Nc1c(C)[nH]n(-c2ccccc2)c1=O`: the Potency result was “inactive”.
On to `CC(C)CCN1C(=O)c2ccc(-c3nc4ccccc4c(=O)o3)cc2C1=O`, for which the Potency result was “inactive”.
Under `CCOCCOc1cc(NCc2ccccc2)c2ncn(C(C)C)c2c1` stands “inactive”.
As for `Cc1ccc(C(=O)NNC(=O)CNc2cccc(Cl)c2)cc1`, the Potency entry was “inactive”.
With `CCCc1nc2c(=O)n(C)c(=O)[nH]c2n1CCC`, the Potency entry was “inactive”.
Take `CCOC(=O)N1CCc2c(sc3nc4n(c(=O)c23)N=C(C)CS4)C1`: the Potency entry is “inactive”.
Next, `CC1Cc2nc(SCC(=O)N3CCCC3)n(C)c(=O)c2S1` (stereo not given): “inactive”.
For `Cc1ccc2cccc(OCCCOc3ccccc3CO)c2n1`, the Potency result is “inactive”.
Take `OCC1CCCCN1CC(O)COC(c1ccc(F)cc1)c1ccc(F)cc1` (stereo not given): the Potency entry is “inactive”.
In the case of `C[C@H]1CN([C@@H](C)CO)C(=O)c2cc(NS(=O)(=O)c3ccc(Cl)cc3)ccc2O[C@@H]1CN(C)CC1CCCCC1`, the Potency entry was “inactive”.
`CCOc1cc(N2CCOCC2)c(OCC)cc1NC(=O)c1[nH]c(C)c(C(C)=O)c1C`: the Potency entry is “inactive”.
In the case of `O=C(NCCc1cn2ccsc2n1)c1cccs1`, the Potency entry is “inactive”.
For the compound `COC(=O)[C@H](CC(C)C)N(Cc1ccccc1)S(=O)(=O)N(Cc1ccc(OC)cc1)[C@@H](CC(C)C)C(=O)OC`, the Potency entry is “inactive”.
For `CC(C)N1CCc2c(sc(NC(=O)Cc3ccccc3)c2C(N)=O)C1`, the Potency entry is “inactive”.
Regarding `Cc1c(C(=O)N2CCN(S(=O)(=O)c3cccs3)CC2)oc2ccc(F)cc12`, the Potency entry was “inactive”.
Turning to `C[C@H](CO)N1C[C@H](C)[C@@H](CN(C)C(=O)Nc2ccccc2)Oc2ccc(NC(=O)Cn3cnnn3)cc2C1=O`, the Potency entry is “inactive”.
Take `CC1Cc2nc(SCC(=O)Nc3ccc4c(c3)OCO4)n(-c3ccc(F)cc3)c(=O)c2S1` (stereo not given): the Potency result is “inactive”.
Take `CC(=O)NS(=O)(=O)c1ccc(NC(=O)c2cccc(OCc3c(C)noc3C)c2)cc1`: the Potency entry is “inactive”.
Regarding `Cc1[nH]c2ccc(C(=O)OC(C)C(=O)NC3CCCCC3C)cc2c1C` (stereo not given), the Potency entry is “inactive”.
`CC(C)OC(=O)c1ccc(N2CCN(c3ccccc3F)CC2)nc1`: the Potency result was “inactive”.
Next, `CCN(CC(=O)Nc1c(F)cccc1F)C(=O)c1ccc(-c2ccc(C(C)=O)cc2)o1`: “inactive”.
`O=C(NCCCn1ccnc1)C(=O)NCC(c1cccnc1)N1CCN(c2ccc(F)cc2)CC1` (stereo not given): the Potency result was “inactive”.
As for `Cc1cccc(-c2nc(CS(=O)CC(=O)NCc3cccs3)c(C)o2)c1` (stereo not given), the Potency entry was “inactive”.
